From PubChem BioAssay (EPA / NIEHS) come the findings set out here.

Usually AC50 stands for the midpoint of the concentration-response curve, whichever way the signal moves.

Active and inactive are the calls of the source. Rule for the calls: active = hit-call score of the fitted dose curve at least 0.9, where 1 is the maximum; inactive = score below 0.9.

Assay [1] can be described thus: CEETOX_H295R_ESTRADIOL: CeeTox H295R High-throughput Steroidogenesis Assay for Estradiol (AID 2283440).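 Note: estradiol secreted into medium quantified by LC-MS/MS after dansyl derivatisation.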 The note with it: actives raise or lower the signal. The gist of the method:
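H295R cells pre-stimulated 48 h with 10 uM forskolin, then exposed 48 h to chemical in 0.1% DMSO. Medium estradiol quantified by MTBE extraction, dansyl derivatisation and HPLC-MS/MS; bidirectional fit versus DMSO; MTT viability required >/=70%.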

The nature of assay [2]: CEETOX_H295R_PROG: CeeTox H295R High-throughput Steroidogenesis Assay for Progesterone (PROG) (AID 2283442).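 Note: human H295R adrenal cells primed with 10 µM forskolin before dosing.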 Conditions: actives raise or lower the signal. The gist of the method:
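H295R adrenal cells prestimulated 48 h with 10 uM forskolin, then exposed 48 h to test chemical in 0.1% DMSO. Progesterone in medium quantified by HPLC-MS/MS after MTBE extraction; viability checked by MTT in same wells.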

Read-out in assay [3]: Tumor necrosis factor receptor superfamily member 6 (Homo sapiens) (UniProt P25445)
As to the kind of experiment: LTEA_HepaRG_FAS: Life Technologies and Expression Analysis (LTEA) Assay for Fas cell surface death receptor (FAS) using HepaRG (AID 2283447). The note with it: mRNA level, 48 h; actives raise or lower the signal. The method in brief:
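FAS transcript level was measured by TaqMan qRT-PCR against three housekeeping genes after 48 h chemical exposure. Cells were HepaRG, 0.5% DMSO vehicle, with a top concentration of 100 uM and half-log dilutions over eight points, in duplicate.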

Read-out in assay [4]: Cyclin D2 (CCND2), CCND2 (gene 894)
Nature of the assay: LTEA_HepaRG_CCND2: Life Technologies and Expression Analysis (LTEA) Assay for Cyclin D2 (CCND2) using HepaRG (AID 2283449). Conditions: mRNA level, 48 h; actives raise or lower the signal. The gist of the method: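 Read-out is CCND2 mRNA level measured by qRT-PCR in human HepaRG liver cells and normalised to three housekeeping genes. Chemicals were applied for 48 h at up to 100 uM, with gain or loss fitted relative to 0.5% DMSO.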

Read-out in assay [5]: Cyclin Dependent Kinase Inhibitor 1A (CDKN1A), CDKN1A (gene 1026)
As to the kind of experiment: LTEA_HepaRG_CDKN1A: Life Technologies and Expression Analysis (LTEA) Assay for Cyclin Dependent Kinase Inhibitor 1A (CDKN1A) using HepaRG (AID 2283450). The note with it: mRNA level, 48 h; actives raise or lower the signal. The gist of the method: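 Differentiated HepaRG cells in serum-free induction medium, exposed 48 h in duplicate to eight half-log concentrations up to 100 uM in 0.5% DMSO. mRNA measured by TaqMan qRT-PCR, normalized to ACTB, GAPDH, POLR2A; bidirectional fit versus DMSO.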

Read-out in assay [6]: Cyclin D1 (CCND1), CCND1 (gene 595)
As to the kind of experiment: LTEA_HepaRG_CCND1: Life Technologies and Expression Analysis (LTEA) Assay for Cyclin D1 (CCND1) using HepaRG (AID 2283451). The note with it: mRNA level, 48 h; actives raise or lower the signal. The gist of the method:
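Differentiated HepaRG cells exposed 48 h in serum-free induction medium to eight half-log concentrations from 100 uM top, 0.5% DMSO, duplicates. CCND1 mRNA measured by Fluidigm TaqMan qRT-PCR, normalised to ACTB, GAPDH, POLR2A; bidirectional fit.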

Read-out in assay [7]: catalase (CAT), CAT (gene 847)
As to the kind of experiment: LTEA_HepaRG_CAT: Life Technologies and Expression Analysis (LTEA) Assay for catalase (CAT) using HepaRG (AID 2283452). Conditions: mRNA level, 48 h; actives raise or lower the signal. The gist of the method:
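Expression of CAT was quantified by TaqMan qRT-PCR with ACTB/GAPDH/POLR2A normalization after 48 h chemical exposure of HepaRG. Eight-point half-log series, top 100 uM, in 0.5% DMSO; gain or loss fitted against vehicle.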

Read-out in assay [8]: flavin-containing dimethylaniline monooxygenases 3 (FMO3), FMO3 (gene 2328)
As to the kind of experiment: LTEA_HepaRG_FMO3: Life Technologies and Expression Analysis (LTEA) Assay for flavin-containing dimethylaniline monooxygenases 3 (FMO3) using HepaRG (AID 2283453).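 For AC50: FMO3 transcript by TaqMan qRT-PCR normalized to ACTB GAPDH and POLR2A.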 Conditions: mRNA level, 48 h; actives raise or lower the signal. The gist of the method: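 HepaRG, 48 h exposure, 8-pt half-log series from 100 uM, 0.5% DMSO vehicle, duplicates; FMO3 transcript by Fluidigm TaqMan qRT-PCR, housekeeping-normalized; gain/loss fit vs DMSO.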

Read-out in assay [9]: Cytochrome P450 (CYP1A1), CYP1A1 (gene 1543)
Nature of the assay: LTEA_HepaRG_CYP1A1: Life Technologies and Expression Analysis (LTEA) Assay for Cytochrome P450 (CYP1A1) using HepaRG (AID 2283454). The note with it: mRNA level, 48 h; actives raise or lower the signal. The method in brief:
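Differentiated human HepaRG cells, after 48 h plating, exposed in duplicate for 48 h in serum-free induction medium to 8 half-log concentrations up to 100 uM in 0.5% DMSO. CYP1A1 mRNA by qRT-PCR, normalized to ACTB/GAPDH/POLR2A; bidirectional fit versus DMSO.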

Read-out in assay [10]: CFLAR gene, CFLAR (gene 8837)
Nature of the assay: LTEA_HepaRG_CFLAR: Life Technologies and Expression Analysis (LTEA) Assay for CFLAR gene using HepaRG (AID 2283455). The note with it: mRNA level, 48 h; actives raise or lower the signal. The gist of the method:
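HepaRG, 48 h exposure, 8-pt conc-response (100 uM top, half-log), 0.5% DMSO vehicle, duplicates. CFLAR expression by qRT-PCR; ACTB/GAPDH/POLR2A normalization; gain or loss fit vs DMSO baseline.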

Read-out in assay [11]: Forkhead box O1 (FOXO1), FOXO1 (gene 2308)
Nature of the assay: LTEA_HepaRG_FOXO1: Life Technologies and Expression Analysis (LTEA) Assay for Forkhead box O1 (FOXO1) using HepaRG (AID 2283456). The note with it: mRNA level, 48 h; actives raise or lower the signal. The gist of the method:
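Readout is FOXO1 transcript level by multiplexed qRT-PCR against three housekeeping genes, curve-fitted in both directions relative to 0.5% DMSO vehicle. Human HepaRG cultures received chemicals for 48 h, up to 100 uM in half-log steps.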

Read-out in assay [12]: growth arrest and DNA damage 45 (GADD45A), GADD45A (gene 1647)
Nature of the assay: LTEA_HepaRG_GADD45A: Life Technologies and Expression Analysis (LTEA) Assay for growth arrest and DNA damage 45 (GADD45A) using HepaRG (AID 2283458). Conditions: mRNA level, 48 h; actives raise or lower the signal. The method in brief:
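Differentiated HepaRG cells were exposed in duplicate for 48 h in serum-free induction medium to 8-point half-log concentrations up to 100 uM in 0.5% DMSO. GADD45A mRNA was measured by TaqMan qRT-PCR, normalized to ACTB, GAPDH and POLR2A, with bidirectional fitting versus DMSO.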

Read-out in assay [13]: Forkhead box O3 (FOXO3), FOXO3 (gene 2309)
Nature of the assay: LTEA_HepaRG_FOXO3: Life Technologies and Expression Analysis (LTEA) Assay for Forkhead box O3 (FOXO3) using HepaRG (AID 2283459). The note with it: mRNA level, 48 h; actives raise or lower the signal. The method in brief: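 HepaRG, 48 h post-dose; 8 conc., half-log from 100 uM, 0.5% DMSO, duplicates; serum-free induction medium. Readout: FOXO3 mRNA, TaqMan qRT-PCR, housekeeping-normalized. Bidirectional curve fit vs DMSO baseline.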

Read-out in assay [14]: ABC Transporter (ABCB1), ABCB1 (gene 5243)
Nature of the assay: LTEA_HepaRG_ABCB1: Life Technologies and Expression Analysis (LTEA) Assay for ABC Transporter (ABCB1) using HepaRG (AID 2283460). Conditions: mRNA level, 48 h; actives raise or lower the signal. The gist of the method: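 Expression of ABCB1 was quantified by qRT-PCR against three housekeeping genes after human HepaRG cultures received test chemicals for 48 hours. Concentrations spanned eight half-log steps topping at 100 uM in 0.5% DMSO; gain or loss of signal was fitted relative to vehicle.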

Read-out in assay [15]: growth arrest and DNA damage 45 (GADD45B), GADD45B (gene 4616)
As to the kind of experiment: LTEA_HepaRG_GADD45B: Life Technologies and Expression Analysis (LTEA) Assay for growth arrest and DNA damage 45 (GADD45B) using HepaRG (AID 2283461). Conditions: mRNA level, 48 h; actives raise or lower the signal. The gist of the method:
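Differentiated human HepaRG cells in serum-free induction medium exposed 48 h in duplicate to eight concentrations, top 100 uM, half-log steps, 0.5% DMSO. GADD45B mRNA by TaqMan qRT-PCR, normalized to ACTB, GAPDH, POLR2A; bidirectional fit versus DMSO.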

Read-out in assay [16]: ABC Transporter (ABCC3), ABCC3 (gene 8714)
As to the kind of experiment: LTEA_HepaRG_ABCC3: Life Technologies and Expression Analysis (LTEA) Assay for ABC Transporter (ABCC3) using HepaRG (AID 2283462). Conditions: mRNA level, 48 h; actives raise or lower the signal. The method in brief:
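Differentiated human HepaRG cells exposed 48 h in serum-free induction medium, 0.5% DMSO vehicle, 8-point half-log series to 100 uM in duplicate. ABCC3 mRNA by qRT-PCR, normalised to ACTB, GAPDH, POLR2A; bidirectional fit vs DMSO.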

With `O=P(Oc1ccccc1)(Oc1ccccc1)Oc1ccccc1`, the molecule was called inactive in assay [1], in assay [3], in assay [4], in assay [6], in [7] and in [8]. Further, the outcome in [10], in assay [11], in [12], in [13], in assay [15] and in assay [16] was inactive. In addition, the AC50 in [2] was 1.37 µM (active); in assay [5], 77.7 µM (active); in assay [9], 26 µM (active); in [14] it was 5.73 µM (active).
For the molecule `O=C(O)C1C(C(=O)O)C2(Cl)C(Cl)=C(Cl)C1(Cl)C2(Cl)Cl` (stereo not given), the outcome in assay [3], in assay [4], in assay [5], in [6], in [7] and in assay [8] was inactive. Also, the result in [9], in [10], in assay [11], in assay [12], in [13] and in [14] was inactive. Besides, the result in [15] and in assay [16] was inactive.
Consider `COCCOCCO`, for which the molecule was called inactive in assay [3], in assay [5], in assay [6], in [7], in [8] and in assay [9]. Moreover, the molecule was classed as inactive in assay [10], in assay [11], in assay [12], in [13], in assay [14] and in [15]. In addition, the molecule was classed as inactive in assay [16].
As to `CC(Cl)(Cl)C(=O)O`, the call in assay [3], in [4], in assay [5], in assay [6], in [7] and in assay [8] was inactive. For the same molecule, the molecule was classed as inactive in [9], in assay [10], in assay [11], in assay [12], in assay [13] and in assay [14]. The call in assay [15] and in [16] was inactive.
`CC(C)(C)OOC(C)(C)C`: the call in [3], in assay [4], in assay [5], in [6], in assay [7] and in assay [8] was inactive. In addition, the call in assay [9], in assay [10], in [11], in assay [12], in [13] and in assay [14] was inactive. In addition, the outcome in [15] and in assay [16] was inactive.
As for `[N-]=[N+]=[N-]`, the molecule was classed as inactive in [3], in assay [4], in assay [6], in assay [9], in assay [10] and in [13]. The outcome in [14] and in assay [15] was inactive. Further, the AC50 in [5] was 74.9 µM (active); in assay [7] it was 82.9 µM (active); in assay [8], 88.5 µM (active); in assay [11], 76.1 µM (active); in [12], 88.1 µM (active); in assay [16], 69.3 µM (active).
